From PubChem BioAssay AID720582 (The Scripps Research Institute Molecular Screening Center, 2013) come the findings set out here.

Each structure is given as a SMILES string. Screen size: about 370,000 compounds; about 2,300 (0.62%) were called active.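 How the source made its calls: active means inhibition above a per-campaign cutoff equal to the mean of compounds falling between control-based bounds plus 3 SD (cut at about 20% in these data); inactive means the rest.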 Only a selection was taken, and actives are over-represented in it overall.

For the assay, the target named is Disintegrin and metalloproteinase domain-containing protein 10 (Homo sapiens) (UniProt O14672). Briefly: human ADAM10 inhibitors, primary screen, biochemical, QFRET, HTS (AID 720582).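 Further: 0% = DMSO wells while the 100% control is not disclosed.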 The conditions noted are these: recombinant ADAM10, EDANS/DABCYL FRET peptide cleavage, 3 h; at 7 µM; hits give high values.
Disintegrin and metalloproteinase domain-containing protein 10 (Homo sapiens), sequence (O14672 214-748 limits assumed): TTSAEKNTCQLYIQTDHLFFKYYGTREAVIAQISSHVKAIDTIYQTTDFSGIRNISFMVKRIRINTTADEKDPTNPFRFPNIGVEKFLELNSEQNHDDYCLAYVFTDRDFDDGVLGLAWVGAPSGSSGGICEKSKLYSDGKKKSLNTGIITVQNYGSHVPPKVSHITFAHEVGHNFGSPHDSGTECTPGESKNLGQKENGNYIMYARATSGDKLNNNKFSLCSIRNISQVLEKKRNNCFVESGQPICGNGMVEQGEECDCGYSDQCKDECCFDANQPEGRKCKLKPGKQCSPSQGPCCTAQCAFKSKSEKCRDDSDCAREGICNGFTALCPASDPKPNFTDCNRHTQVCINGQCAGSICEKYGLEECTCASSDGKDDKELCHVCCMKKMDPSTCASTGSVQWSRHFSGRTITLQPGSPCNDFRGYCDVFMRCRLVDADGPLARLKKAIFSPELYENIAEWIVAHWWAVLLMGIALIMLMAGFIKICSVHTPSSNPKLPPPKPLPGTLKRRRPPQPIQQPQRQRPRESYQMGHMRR
With `CCCCNC(=O)C[C@@H]1C(=O)N(CCc2ccc(Cl)cc2)C2=CCCC[C@]21C(=O)OCC`, the inhibition was 1.59% (inactive).
For `CC1CCN(c2ccc(C(=O)O)cc2NS(=O)(=O)c2ccc(Br)s2)CC1` the value was -0.83% (inactive).
For `O=C(CNCc1ccc(F)cc1)Nc1ccccc1-c1ccccc1` the value was 4.85% (inactive); for `COc1cc(/C=C2/SC(=S)N(Cc3ccccc3)C2=O)cc(OC)c1O`, 20.6% (active).
In the case of `COCC(=O)N[C@@H]1C[C@@H]2O[C@@H](CO)CC[C@@H]2O[C@@H]1CCc1ccc(-c2ccccc2)cc1`, the inhibition is 4.87% (inactive).
For `COc1ccc(/C=C/C(=O)OCC(=O)N2CCN(S(=O)(=O)c3ccc(C)cc3C)CC2)cc1OC` the value was -21.9% (inactive); for `COc1cccc(NC(=O)CN2CCN(c3nc(-c4cccc(OC)c4)cs3)CC2)c1`, 21.4% (active).
The figure for `COc1ccc(-c2cc(C(=O)N3CCN(Cc4ccc5c(c4)OCO5)CC3)on2)cc1OC` is -0.99% (inactive); for `COc1cc(C(=S)NCc2ccccc2)cc(Br)c1O` it is 10.6% (inactive); for `O=C(CSc1nc2ccccc2nc1N1CCCCC1)N1CCN(S(=O)(=O)c2cccc([N+](=O)[O-])c2)CC1` it is -10.6% (inactive).
For `Cc1ccc(NC(=O)c2cc(C)nn2-c2ccccc2)c(C)c1` the value was 1.23% (inactive); for `Cc1ccc(S(=O)(=O)N(C)CC(=O)NCCc2c[nH]c3ccccc23)cc1`, -6.6% (inactive); for `CC(=O)Nc1ccc(NC(=O)CSCc2cnn(-c3ccccc3)c2-n2cccc2)cc1`, -1.8% (inactive).
As for `Cc1ccc(OCc2nnc(SC/C=C/c3ccccc3)n2Cc2ccco2)cc1`, the inhibition was 21.3% (active).
With `COc1ccnc(C(=O)N2CCC(Oc3cccnc3)CC2)c1`, the inhibition was 1.62% (inactive).
The figure for `CN(NS(=O)(=O)c1cccs1)c1ncc(C(F)(F)F)cc1Cl` is -3.41% (inactive).
The figure for `CCCCC(=O)NNC(=S)NC(=O)C(c1ccccc1)c1ccccc1` is 7.07% (inactive); for `COc1ccc(C(=O)NN2C(=O)C3C(c4ccccc4)C=CC(c4ccccc4)C3C2=O)cc1` (stereo not drawn) it is 24.9% (active); for `Cc1ccc(S(=O)(=O)N2CCN(C(=O)COC(=O)CNC(=O)c3ccc(C(C)(C)C)cc3)CC2)c(C)c1` it is -0.12% (inactive).
For `COc1cc(/C=C/c2ccc(/C=C/c3cc(OC)c(OC)c(OC)c3)cc2)cc(OC)c1OC` the value was -373% (inactive).
In the case of `CCCCc1c(-c2ccc(Cl)cc2)ncn1CCc1ccccc1OC`, the inhibition is -7.93% (inactive).
For `O=C(NCC1CC1)c1onc(CSc2ccccc2)c1C(=O)NCC1CC1` the value was 4.44% (inactive); for `C=CCC[C@H](Cc1ccc(F)cc1)C(=O)OC[C@H](C)NC(=O)[C@H](CC=C)CC(=O)N(CCO)Cc1ccccc1`, 7.82% (inactive); for `COc1ccc(C(=O)NNC(=S)NC(=O)c2ccccc2)cc1`, 24% (active).
The figure for `NC(c1csc(NC(=O)Nc2ccccc2Oc2ccccc2)n1)c1ccccc1Cl` (stereo not drawn) is -3.13% (inactive).
The figure for `CCCNC(=O)C1CC(=O)N(c2ccc(OCc3ccccc3)cc2)C1` (stereo not drawn) is -1.57% (inactive); for `N[C@@H](Cc1ccccc1)C(=O)N1CCC[C@@H]1C(=O)N1CCC2CCN(S(=O)(=O)c3ccccc3)CC21` (stereo partly drawn) it is -2.11% (inactive); for `O=S1(=O)c2ccc(Br)cc2OC[C@H](Cc2ccccc2)N1Cc1cn(Cc2ccccc2)nn1` it is -9.49% (inactive).
Take `CCCCNC(=O)C[C@H]1C[C@@]2(C(=O)OC)C(=C[C@H](COCc3ccccc3)O[C@@H]2C)N(Cc2ccc(Cl)cc2Cl)C1=O`: the inhibition was 9.41% (inactive).
The figure for `CSc1nccc(NC(=O)c2ccc(C(C)(C)C)cc2)n1` is 10.6% (inactive); for `O=C(O)COc1ccc(/C=N/O)cc1Br` it is 3.83% (inactive); for `CN(C)S(=O)(=O)c1cccc(NC(=O)COC(=O)C2(c3ccccc3F)CCCC2)c1` it is 27.6% (active).
Take `Cc1ccc(N(NC(=O)C(C)(C)O)C(=O)c2ccccc2)cc1C`: the inhibition is 87.5% (active).
`COc1ccc(C(=O)OCCN(C)C2CN(Cc3cn(Cc4cccc(C)c4)nn3)S(=O)(=O)C2)cc1OC` (stereo not drawn): the inhibition is 2.95% (inactive).
The figure for `COc1ccc(NC(=O)COC(=O)CNC(=O)C2CCCCC2)cc1` is -0.81% (inactive).
The figure for `CCOC(=O)c1csc(NC(=O)C2CCCN(S(=O)(=O)c3ccc(Cl)s3)C2)n1` (stereo not drawn) is 10% (inactive).
`CC(C)N1CCCCC(NC(=O)C(C)(C)C)C1=O` (stereo not drawn): the inhibition was -0.89% (inactive).
Turning to `O=C1NC(Nc2nc3ccccc3s2)(C(F)(F)F)C(=O)N1C1CCCCC1` (stereo not drawn), the inhibition is 21% (active).
The figure for `CCC(=O)OCc1c(C(F)(F)F)nn(C)c1Oc1cccc(C(F)(F)F)c1` is -6.05% (inactive).
The figure for `O=C(NC1CCC1)c1ccc(C#CC2CC2)cn1` is -7.03% (inactive).
The figure for `N#Cc1cccc(NC(=O)C2CCCN(C(=O)c3ccc(Cl)cc3)C2)c1` (stereo not drawn) is -3.16% (inactive); for `Cc1ccc(/C=N/NC(=O)CSc2nc3ccccc3o2)cc1` it is 22.1% (active).
On to `CC(C)CSc1nnc(-c2cccnc2)n1Cc1ccccc1`, for which the inhibition is -2.15% (inactive).
In the case of `O=S(=O)(Nc1ccc(Oc2ncccn2)c(Cl)c1)c1ccc(F)cc1`, the inhibition is 7.14% (inactive).
As for `Cc1cccc(CCNS(=O)(=O)c2ccc(S(=O)(=O)NC3CCCC3)cc2)c1`, the inhibition is 27.1% (active).
The figure for `CC(C)CNc1cccc2c1S(=O)(=O)N(Cc1cn(Cc3ccc(Cl)cc3)nn1)Cc1ccccc1O2` is -29.6% (inactive); for `COc1ccc(-n2c(COc3ccc(C)cc3)nnc2SCC(=O)Nc2ccc(Oc3ccccc3)cc2)cc1` it is -2.63% (inactive).
For `C=C1C(C(C)C)N(C)C2=NC(c3ccccc3)CC(=O)N12` (stereo not drawn) the value was -17.1% (inactive); for `Cc1cc(C)cc(NC(=S)NCCc2c[nH]c3ccccc23)c1`, 28.5% (active).
On to `Oc1c(Cl)cc(Cl)c(Cl)c1Cc1c(O)c(Cl)cc(Cl)c1Cl`, for which the inhibition was 36.2% (active).
For `Cc1cc(C)nc(NC(=S)N2CCN(c3ccc(C(F)(F)F)cn3)CC2)c1` the value was -0.75% (inactive).
The figure for `CCOc1ccc(Oc2c(Cl)cnn(-c3ccc(C)cc3)c2=O)cc1` is 0.21% (inactive).
As for `CCOC(=O)c1csc(NC(=O)Nc2cccc(OC)c2)n1`, the inhibition is 0.5% (inactive).
The figure for `O=S1(=O)c2c(cccc2N2CCSCC2)Oc2ccccc2CN1Cc1cn(Cc2ccc(F)cc2)nn1` is -1.57% (inactive); for `CC1(C)C=Cc2c(ccc3c2OC[C@@H](c2ccc(O)cc2O)C3)O1` it is 26.4% (active); for `Cc1cc(C(=O)NNC(=S)NC(C)c2ccccc2)cs1` (stereo not drawn) it is 9.44% (inactive).
For `Cc1[nH]nc(-c2ccc(OCc3cnn(-c4ccccc4)c3)cc2O)c1Oc1ccc(Cl)cc1` the value was -10.7% (inactive); for `CC1(Cc2cccc(C#N)c2)C(=O)Nc2ccc(-c3cccc(C(F)(F)F)c3)cc21` (stereo not drawn), 33.6% (active).
The figure for `O=C(CSc1nc2c(c(=O)[nH]1)CCCC2)N1CCCCC1` is 3.78% (inactive).
In the case of `CC12C(=O)N(c3ccccc3)C(=O)C1C(c1ccccc1)N1CCCN12` (stereo not drawn), the inhibition was -2% (inactive).
As to `CCN(c1ccc(NC(=O)COC(=O)CCc2nc3ccccc3n2-c2ccccc2)cc1)C(C)C`, the inhibition was 15.2% (inactive).
For `C=CC[C@@H](Cc1ccc(F)cc1)C(=O)OC[C@H]1CCCN1C(=O)[C@H](CC=C)CC(=O)N(CCO)Cc1ccccc1` the value was -2.18% (inactive).
On to `Cc1ccc(S(=O)(=O)N(CC(=O)Nc2cccnc2)c2ccc(Br)cc2)cc1`, for which the inhibition was 20.1% (active).
Regarding `COC(=O)c1ccccc1-n1cc(COC(=O)NCCc2ccccc2)nn1`, the inhibition was -5.72% (inactive).
`CCOC(=O)C1CCN(C(=O)C(C)(C)NC(=O)Nc2ccccc2Cl)CC1`: the inhibition is -4.18% (inactive).
As for `CC(CCN1CCC(C(O)(c2ccccc2)c2ccccc2)CC1)Oc1ccc([N+](=O)[O-])cc1Cl` (stereo not drawn), the inhibition was 14.3% (inactive).
The figure for `O=S(=O)(c1ccccc1)c1nc(-c2ccccc2F)oc1NCc1cccnc1` is 12.6% (inactive).
For `NS(=O)(=O)c1ccc(NC(=O)COC(=O)C2(c3ccc(F)cc3)CCCC2)cc1` the value was 13% (inactive); for `Cc1ccc(C)c(NC(=O)CCS(=O)(=O)c2ccccc2)c1`, -11.5% (inactive); for `O=S(=O)(c1ccccc1)N(Cc1cccc(F)c1)c1ccccc1`, 22.7% (active).
The figure for `Cc1ccc(CN2CCCCC(NC(=O)C3CCCCC3)C2=O)cc1` (stereo not drawn) is -0.65% (inactive).
Take `COC(=O)[C@]12C[C@H](CC(=O)NCc3cccs3)C(=O)N(CCc3ccc(OC)c(OC)c3)C1=C[C@H](C(C)C)O[C@@H]2C1CC1`: the inhibition is -6.09% (inactive).
Turning to `O=C(NN1C(=O)C2C3C=CC(O3)C2C1=O)c1ccccc1` (stereo not drawn), the inhibition is 1.76% (inactive).
For `O=C(COC(=O)COc1ccccc1F)Nc1cccc(S(=O)(=O)N2CCCCC2)c1` the value was -11.9% (inactive); for `CC(N=Cc1nc(-c2ccccc2)oc1O)c1ccccc1` (stereo not drawn), 21% (active); for `C[C@@H]1COc2cccc(N3CCCC3)c2S(=O)(=O)N1C`, -13.8% (inactive).
For the compound `O=C(c1c[nH]c2ccccc12)N1CCC(Oc2cccnc2)CC1`, the inhibition is 1.42% (inactive).
For `COC(=O)[C@]12C[C@H](CC(=O)NCCc3ccccc3OC)C(=O)N(Cc3ccco3)C1=C[C@H](C(C)C)O[C@@H]2C1CC1` the value was -2.42% (inactive); for `COc1cc(NS(=O)(=O)c2ccc(NC(=S)NC(=O)c3ccccc3)cc2)nc(OC)n1`, 6.57% (inactive); for `CC(=O)Nc1ccc(C(=O)Nc2cccc(S(=O)(=O)NC3=NCCC3)c2)cc1`, -1.25% (inactive).
The figure for `COc1ccnc(NC(=S)N2CCN(c3ncc(C(F)(F)F)cc3Cl)CC2)c1` is -1.47% (inactive); for `N#Cc1nc(Cc2cccc3ccccc23)oc1NCc1ccc2c(c1)OCO2` it is 22.7% (active); for `C=CCC[C@H](Cc1ccc(F)cc1)C(=O)OC[C@@H](NC(=O)[C@@H](CC=C)CC(=O)N[C@H](CO)Cc1ccccc1)C(C)(C)C` it is 8.16% (inactive).
